# Shown are actives, neighbours in structure and some others; about 3.6% of the full set was active somewhere.
# TDP-43 yeast inh = TDP-43 toxicity inhibition in yeast; TDP-43 expressing yeast growth rescue, BacTiter-Glo, 24 h; 410,000 compounds, 1.8% hits; AID 652104; Potency, µM (top dose mostly 46.1 µM), for the others: top-dose growth rescue (activation), actives largely listed as activators; also: % of control where 0% means no effect; nearly all actives have a fitted effect of over 50% in size
#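 Growth rescue of TDP-43-toxic yeast measured as ATP luminescence (BacTiter-Glo). Cells grown to mid-log in raffinose, induced in galactose at OD600=0.02, exposed to compound 24 hr at 30 deg C.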
# aSyn rescue = rescues yeast growth from alpha-synuclein toxicity; 370,000 compounds, 0.14% hits; Potency, µM (titrated, usually from 46.1 µM), without a hit: top-dose growth rescue (activation), most hits filed as activators; Yeast expressing alpha-synuclein, growth rescue, BacTiter-Glo, 24 h; also: % of control where 0% means no effect; nearly all actives have a fitted effect of over 65% in size
#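 Galactose-induced alpha-syn yeast (OD600=0.02, raffinose-pregrown) + pinned cpd, 24 hr, 30 deg C; growth by BacTiter-Glo luminescence. Growth restoration scores as activation.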
# FUS suppressor = FUS proteinopathy suppression in yeast; Potency, µM (titrated, usually from 76.6 µM), hits mostly activators; 390,000 compounds, 0.24% hits; S. cerevisiae FUS-expressing, growth rescue, OD600, 24 h;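 also: plate controls were DMSO vehicle for no effect and reference control for full effect; nearly all actives have a fitted effect of over 55% in size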
#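 Galactose (2%) drives FUS expression in yeast precultured in raffinose; seeding density OD 0.005. Test compounds incubated 24hr at 30C and 99% humidity before absorbance at 600 nm was measured.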
# ClpP mod = qHTS Assay for Activators of ClpP | ATP-dependent Clp protease proteolytic subunit (Bacillus subtilis (strain 168)), P80244 | purified B. subtilis ClpP, FRET peptide cleavage, 20 min | Potency, µM (doses to about 57.5 µM), without a hit: top-dose activity change, negative = active | 340,000 compounds, 1.9% hits | AID 651965, 2013; active = well fitted falling curve with a large enough effect; inconclusive = small, poorly fitted or top-dose-only effect; inactive = no such curve, though single readings can be large or run the other way; also: the source files actives as falling curves though it sought activators and does not explain the sign; nearly all actives have a fitted effect of over 65% in size
# Target sequence (P80244 whole entry, looked up): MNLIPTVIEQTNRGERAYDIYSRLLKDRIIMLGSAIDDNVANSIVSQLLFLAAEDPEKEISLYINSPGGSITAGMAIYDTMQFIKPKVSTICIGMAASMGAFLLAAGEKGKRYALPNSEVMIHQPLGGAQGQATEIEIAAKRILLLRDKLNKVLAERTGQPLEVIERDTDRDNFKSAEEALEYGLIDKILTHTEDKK
#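 Buffer: 100 mM Tris/HCl pH8, 100 mM KCl, 0.05% low protease BSA, 2.5% glycerol, 0.01% Tween-20. ClpP 10 microg/mL final; 20 min RT; delta FRET normalized to ADEP and DMSO controls.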
# Mm-Cpn inhibitor = blocks the Methanococcus maripaludis chaperonin Mm-Cpn | purified Mm-Cpn ATPase, ADP Transcreener TR-FRET | Potency, µM (top dose mostly 76.9 µM), inactives show at the highest dose activity, negative = inhibition, actives largely listed as inhibitors | 330,000 compounds, 0.031% hits | AID 504842; also: % is scaled to controls: 0 for no effect and ±100 for the full control effect; nearly all actives have a fitted effect of over 80% in size
#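 ATPase read-out: TR-FRET ADP immunoassay (anti-ADP Eu cryptate vs ADP-d2), ex 320 nm, em 590/665 nm; signal drops as ADP forms. Enzyme 25 nM, ATP 10 uM, 30 min at 37°C after 10 min compound preincubation.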
# Abeta rescue = restores growth of yeast expressing A-beta42 peptide; yeast expressing A-beta42, growth rescue, OD600, 48 h; response scale: 0% DMSO, 100% iron-clioquinol control; 410,000 compounds, 0.063% hits; AID 1347071; Potency, µM (doses to about 46.1 µM), most hits filed as activators; also: nearly all actives have a fitted effect of over 55% in size
#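 Growth rescue measured by 600 nm absorbance after 48 h yeast culture at 30 C with compound. Values normalized between DMSO and an equimolar ferric chloride plus clioquinol control.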
# * hit, by the source's call; i = inactive; ? = inconclusive; nt = not tested or not shown; ! = a repeat was not active. Unless noted, calls follow the shape of the dose curve; as a rule, active = well fitted curve in the direction sought with a large enough effect; inconclusive = small, poorly fitted or top-dose-only effect, or another doubt; inactive = no such curve, though single readings can be large; an effect the other way counts as inactive or inconclusive. Potency is read from the fitted curve at half-maximal effect.
SMILES,TDP-43 yeast inh,aSyn rescue,FUS suppressor,ClpP mod,Mm-Cpn inhibitor,Abeta rescue
CCOC(=O)c1c(NC(C)=O)c2c3c(sc2n1Cc1nc(-c2ccccc2Cl)oc1C)CCCC3,15%,nt,i,-6%,nt,i
O=C(Nc1cc(C(F)(F)F)ccc1-n1cncn1)c1ccc(-c2ccccc2)cc1,14µM*,-5%,i,-4%,1%,i
Cc1ccc(C2CC(c3ccccc3)=NN2c2ccccc2)o1 (centres undefined),-6%,8%,i,25µM*,-3%,i
COc1ccc(Br)cc1/C=C/C(=O)Nc1ccc(C)cc1,16µM*,-16%,i,1%,0%,i
Cc1ccc(-c2onc(C)c2C)cc1S(=O)(=O)N1CCc2ccccc21,3%,nt,i,-3%,nt,i
O=C(Nc1ccc2c(c1)nc1n2CCN(Cc2ccccc2)C1)NC1CCCCC1,-24%,14%,?,28µM*,-7%,i
COc1cccc2sc(N3CCN(C(=O)C4COc5ccccc5O4)CC3)nc12 (centres undefined),?,20%,i,1%,0%,i
Cc1cc(NC(=O)NC(=O)c2ccccc2NC(=O)CN)ccc1Oc1ncc(Br)cn1,19%,4%,nt,18µM*,nt,i
COc1cccc2sc3ccc(C#Cc4ccc(N)cc4)cc3c(=O)c12,-2%,1%,32µM*,1%,-1%,i
COc1ccc(-c2cc(C(F)(F)F)nc(S(=O)(=O)CCCC(=O)Nc3ccccc3C(F)(F)F)n2)cc1OC,32%,nt,i,4%,nt,i
CC(C)N(C)C1CCN(S(=O)(=O)c2ccc3[nH]c(=O)ccc3c2)CC1,16%,-9%,i,?,nt,i
Cc1cc(C)n2ncc(C(=O)NCCc3ccccc3)c2n1,-2%,1%,i,28µM*,nt,i
Cc1cccc(NC(=S)NNc2cccc(Cl)c2)c1,11%,13%,i,nt,-6%,13µM*
COc1cccc(CNC(=O)c2cc(S(=O)(=O)N3CCCCCC3)cn2C)c1,10%,nt,i,-1%,nt,i
O=C(/C=C/c1ccccc1)NC(=S)Nc1ccccc1,10%,0%,i,nt,-2%,?
COc1ccccc1N1CCN(C(=O)c2cc3c(s2)CCCCC3)CC1,22µM*,2%,i,-2%,-2%,i
CCOc1ccccc1NC(=O)c1ccc2ccccc2c1,6.3µM*,-3%,i,nt,?,i
Clc1ccc(OCc2nn3c(-c4ccco4)nnc3s2)cc1,18µM*,-3%,i,0%,-1%,i
COC(=O)c1cccc(CN2C(=O)SC(Nc3ccc(Cl)cc3)C2=O)c1 (centres undefined),16µM*,nt,i,-4%,nt,i
O=C(CCS(=O)(=O)c1nc(-c2ccc3c(c2)OCO3)cc(C(F)(F)F)n1)Nc1ccc(F)cc1F,13µM*,nt,i,?,nt,i
Cc1ccc(NC(=O)CCn2c(=O)c3cccn3c3ccccc32)cc1Cl,7%,nt,i,9%,nt,i
COc1ccc(OC)c(NC(=O)C2C3CCC(C3=C(C)C)C2C(=O)O)c1 (centres undefined),16µM*,3%,i,0%,-1%,i
Cc1cccc(N=Nc2ccc(O)c3ncccc23)c1,?,?,i,-1%,1%,?
Nc1cc(N2CCCCC2)c(Cl)cc1[N+](=O)[O-],13µM*,1%,i,2%,0%,i
O=C1C2C3C=CC(C3=C(c3ccccc3)c3ccccc3)C2C(=O)N1CCO (centres undefined),20µM*,15%,i,-7%,1%,i
SMILES,TDP-43 yeast inh,aSyn rescue,FUS suppressor,ClpP mod,Mm-Cpn inhibitor,Abeta rescue
COc1ccc(Oc2nc3c(c(=O)n(C)c(=O)n3C)n2Cc2ccc(Cl)cc2Cl)cc1,3%,nt,i,-2%,nt,i
O=C(OCc1cc(=O)n2nc(C3CCCCC3)sc2n1)c1ccccc1Cl,16%,nt,i,1%,nt,i
COc1ccc(Nc2nc3ccccc3c3nnc(C)n23)cc1Cl,8%,nt,i,-27%,nt,i
CCc1cc(C(=O)/C=C/c2cc3c(cc2C)OCCO3)c(O)cc1O,nt,-1%,nt,-1%,nt,nt
Cc1ccc(NC(=O)CCCn2c(=O)c3cccn3c3cccnc32)c(C)c1,-2%,nt,i,?,nt,i
Cc1ccc(C(C)NC(=S)NC2CCCCC2)c(C)c1 (centres undefined),20%,-25%,i,0%,-4%,11µM*
NNC(=O)c1cc2c(ccc3ccccc32)o1,?,-3%,i,nt,-2%,i
N#Cc1nc(-c2ccc(OCc3ccccc3)cc2)oc1N1CCC(C(N)=O)CC1,-2%,-1%,i,3.5µM*!,-4%,i
COc1cccc(C(=O)Nc2ccc(-c3cn4cccnc4n3)cc2)c1OC,0%,nt,i,4%,nt,i
COc1ccc(NC(=O)C(c2ccc(C)cc2)N(C)C(=O)Cc2cccs2)cc1 (centres undefined),13µM*,12%,i,0%,-3%,?
